The results in this text go back to PubChem BioAssay (NCATS).

The target in assay [1] is Ferritin light chain (Equus caballus) (UniProt P02791). Put plainly: qHTS Validation Assay for Identification of Novel General Anesthetics (AID 2323). Also: potency is read from the fitted curve at half-maximal effect. In a few lines: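 Normalized fluorescence response, scaled between free 1-AMA and 1-AMA/apoferritin complex, fitted to a four-parameter Hill equation for concentration-effect values. Binding mix: 10 uM horse-spleen apoferritin, 50% saturated 1-AMA in PBS; read 380/535 nm after 10 min.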
A general note: Quantitative high-throughput screening tests each substance at several concentrations.

For assay [2], the target named is ATP-dependent DNA helicase Q1 (Homo sapiens) (UniProt P46063). In words: qHTS Validation Assay for Inhibitors of RecQ-Like Dna Helicase 1 (RECQ1) (AID 2353). Also: potency is read from the fitted curve at half-maximal effect. The method in brief: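 50 nM RECQ1T1 preincubated 15 min with compound in Tris pH 8.0 buffer with MgCl2, DTT, Tween-20 and 2.5 ug/ml poly(dI-dC); started with 200 nM TAMRA/BHQ-2 forked duplex and 2 mM ATP. Unwinding read as fluorescence (525/598 nm), two reads 2 h apart.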
Chain of ATP-dependent DNA helicase Q1 (Homo sapiens) (P46063 whole entry, looked up): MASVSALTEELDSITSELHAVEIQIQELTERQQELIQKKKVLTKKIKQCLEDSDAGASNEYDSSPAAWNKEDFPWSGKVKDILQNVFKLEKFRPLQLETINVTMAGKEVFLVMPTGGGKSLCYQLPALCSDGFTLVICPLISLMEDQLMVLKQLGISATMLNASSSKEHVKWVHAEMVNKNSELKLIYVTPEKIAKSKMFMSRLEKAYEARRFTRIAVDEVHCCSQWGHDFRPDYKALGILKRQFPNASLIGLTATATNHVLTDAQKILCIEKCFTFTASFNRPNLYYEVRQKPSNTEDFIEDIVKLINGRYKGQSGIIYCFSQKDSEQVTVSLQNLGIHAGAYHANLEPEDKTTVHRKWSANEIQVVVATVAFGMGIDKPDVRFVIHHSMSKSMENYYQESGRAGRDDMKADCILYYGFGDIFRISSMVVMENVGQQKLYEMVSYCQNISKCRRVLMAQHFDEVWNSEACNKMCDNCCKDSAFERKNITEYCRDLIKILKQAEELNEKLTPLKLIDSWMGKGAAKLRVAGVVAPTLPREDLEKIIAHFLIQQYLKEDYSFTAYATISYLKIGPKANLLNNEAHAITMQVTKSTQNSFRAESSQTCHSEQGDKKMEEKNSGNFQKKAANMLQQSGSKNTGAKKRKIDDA

Assay [3] has as its target RecQ-like DNA helicase BLM (Homo sapiens) (UniProt P54132). In words: qHTS Validation Assay for Inhibitors of Bloom's syndrome helicase (BLM) (AID 2364). Also: potency is read from the fitted curve at half-maximal effect. In a few lines: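 Forked 20-bp duplex substrate (200 nM, TAMRA/BHQ-2) plus 2 mM ATP added after 15 min compound preincubation with 50 nM enzyme, pH 8.0, poly(dI-dC) 2.5 ug/ml. Strand separation followed by fluorescence (525/598 nm) over 2 h, normalized to enzyme-free and DMSO controls.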

Assay [4] is described as follows: Cytometric Cell-Based qHTS for Inhibitors of the mTORC1 Signaling Pathway in MEF (Tsc2-/-, p53-/-) Cells (AID 2660).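 Also: percent of cells above a phospho-rpS6 to PI ratio cutoff in each well; series mostly up to about 38 µM.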 In a few lines:
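Tsc2-/-, p53-/- MEFs (empty vector) exposed to compound 24 h at 37 C, fixed, stained with Alexa-488 anti-phospho-rpS6 Ser235/236 and propidium iodide. Acumen laser scanning; phospho-S6/PI ratio thresholded against 7.5 nM rapamycin, reported as % positive cells.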

Assay [5] can be described thus: High Content Imaging Cell-Based qHTS for Inhibitors of the mTORC1 Signaling Pathway in MEF (Tsc2-/-, p53-/-) Cells (AID 2666).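 Also: percent of cells scored positive for phospho-rpS6 Ser235/236 immunostaining by imaging.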 Also: potency is read from the fitted curve at half-maximal effect. In a few lines:
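Cells were plated, dosed with compound after 24 hrs, and incubated another 24 hrs at 37 degree Celsius. Fixed cells were immunostained for phospho-rpS6 Ser235/236 and counterstained, and the normalized signal was scored as % active cells against rapamycin and DMSO controls.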

Assay [6] is described as follows: Cytometry Cell-Based qHTS for Inhibitors of the mTORC1 Signaling Pathway in MEF cells (AID 2668). Also: potency is read from the fitted curve at half-maximal effect. The method in brief: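 In MEFs grown in DMEM + 10% FBS, a 24 hrs compound exposure preceded imaging of phospho-rpS6 Ser235/236 by laser-scanning cytometry.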
Assay [7] concerns the target DNA polymerase III PolC-type (Bacillus subtilis (strain 168)) (UniProt P13267). In words: qHTS Validation Assay for the Inhibitors of DNA Replication in Gram-Positive Bacteria (AID 485295). Also: potency is read from the fitted curve at half-maximal effect. The method in brief: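 Inhibition of DNA synthesis by the reconstituted PolC holoenzyme, monitored through PicoGreen staining of dsDNA formed from ssM13Gori, dNTPs and NTPs, with compound preincubation and room-temperature reaction.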

Assay [8] has as its target Tumor susceptibility gene 101 protein (Homo sapiens) (UniProt Q99816). In words: qHTS Validation Assay for Iinhibitors of HIV-1 Budding by Blocking the Interaction of PTAP/TSG101 (AID 485342; calls by dose curve). The method in brief: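 Compound wells held the Tsg101 binding domain (10 uM) and a FITC-conjugated PTAP peptide (50 nM) in buffer at pH 7.5 containing 0.15 M NaCl and 0.01% Tween 20; polarization was recorded after 20 min, r.t.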

Assay [9] has as its target Beta-2 adrenergic receptor (Homo sapiens) (UniProt P07550). In words: qHTS validation assay of beta-arrestin-biased ligands of beta2-adrenergic receptor (AID 485366). The method in brief: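 Tango cells expressing recombinant beta2-AR and beta-arrestin with tTA-driven luciferase, in DMEM with 1% FBS. Compounds were titrated up to 46 microM for 18 hr at 37 degrees C. Luminescence was read 15 min after substrate; curves were fitted and class-assigned.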

The target of assay [10] is ATP-dependent 6-phosphofructokinase (Trypanosoma brucei brucei) (UniProt O15648). In words: qHTS Validation Assay to Find Inhibitors of T. brucei phosphofructokinase (AID 485368). In a few lines:
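Activity was read as ADP production by luminescence (ADP-Glo) after 45 min at room temperature. The enzyme was 1.25nM PFK in 0.1M TEA pH 8.0 with 0.5 mM F6P, 0.1mM ATP and 5 mM MgCl2. Compounds were titrated up to 57 uM and % activity normalized to no-enzyme and full-enzyme controls.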

Assay [11] can be described thus: Quantitative high throughput screen for delayed death inhibitors of the malarial parasite plastid, 96 hour incubation (AID 488745). Also: nearly all actives have a fitted effect of over 70% in size. Also: potency is read from the fitted curve at half-maximal effect. In a few lines:
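Infected erythrocytes were added to compound in Albumax-supplemented RPMI 1640 at 0.1% parasitemia and 2% hematocrit (final), incubated 96 h at 37 C under 5% CO2, then luciferase reagent was added and luminescence measured.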

Assay [12] in a line: Quantitative high throughput screen for delayed death inhibitors of the malarial parasite plastid, 48 hour incubation (AID 488752). Also: nearly all actives have a fitted effect of over 65% in size. Also: potency is read from the fitted curve at half-maximal effect. In a few lines:
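Readout is firefly luciferase luminescence from a reporter integrated into the parasite genome, with lower signal taken as inhibited growth. Infected red cells (0.1% parasitemia, 2% hematocrit final) are cultured with compound for one 48 h cycle at 37 C.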

Assay [13] concerns the target Thioredoxin reductase 1, cytoplasmic (Rattus norvegicus) (UniProt O89049). Put plainly: qHTS Assay for Substrates of Mammalian Selenoprotein Thioredoxin Reductase 1 (TrxR1) (AID 488772).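 Also: NADPH fluorescence in the first read after selenite addition and not the 8 min delta; series mostly up to about 57 µM; a drop in NADPH fluorescence below the no-compound background marks a TrxR1 substrate.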 The method in brief:
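Quantitative HTS in Tris-HCl buffer at pH 7.5 with EDTA and Tween-20, using rat TrxR1, 400 uM NADPH and 400 uM selenite (final). A fall in initial NADPH fluorescence relative to background marked substrate behaviour.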

The target is the same in assay [14]. In words: qHTS Assay for Inhibitors of Mammalian Selenoprotein Thioredoxin Reductase 1 (TrxR1) (AID 488773).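 Also: drop in NADPH fluorescence over an 8 min run after selenite addition; series mostly up to about 57 µM; nearly all actives have a fitted effect of over 40% in size.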 The settings on record: Potency: inhibition. In a few lines: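 Steps: enzyme (90 nM) plus NADPH (400 uM final), 5 min at ~22 deg C; compound added, 15 min; selenite (400 uM final) added; fluorescence followed for 8 min. Concentration-response curves derived from the normalized delta values.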

Assay [15] concerns the target M-phase phosphoprotein 8 (Homo sapiens) (UniProt Q99549). Put plainly: qHTS Validation Assay for Inhibitors for MPP8 Chromodomain Interactions with Methylated Histone Tails (AID 488949). Also: nearly all actives have a fitted effect of over 55% in size. Also: potency is read from the fitted curve at half-maximal effect. The method in brief:
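Chemiluminescent proximity assay: histidine-tag capture via nickel acceptor beads, biotin peptide via streptavidin donor beads. Protein and peptide each at 50 nM, pH 7.4, with 30 min incubations at room temperature for complex formation, compound exposure and bead binding.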

Assay [16] in a line: Validation screen for small molecules that induce DNA re-replication in MCF 10A normal breast cells (AID 463097). Also: nearly all actives have a fitted effect of over 60% in size. The method in brief: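 Following 48 hr compound incubation (37 C, 5% CO2), MCF 10A cells receive Hoechst for 40 min at 37 C. Nuclei are then scanned (excitation 405 nm, emission 500-530 nm) for total fluorescence intensity.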
The target of assay [17] is Ubiquitin carboxyl-terminal hydrolase 2 (Homo sapiens) (UniProt O75604). Put plainly: qHTS Validation Assay for Inhibitors of Ubiquitin-specific Protease USP2a Using CHOP2 as the Reporter (AID 463106). The method in brief: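 10nM USP2 core + cpd, 30min RT; add 25nM Ub-CHOP2/25nM substrate; 60min RT; FI 485/531nm. Buffer Tris pH 8.0, CaCl2, BME, CHAPS. Norm. to NEM = 100% inhibition; time-zero read flags fluorescent artifacts.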
Chain of Ubiquitin carboxyl-terminal hydrolase 2 (Homo sapiens) (O75604 whole entry, looked up): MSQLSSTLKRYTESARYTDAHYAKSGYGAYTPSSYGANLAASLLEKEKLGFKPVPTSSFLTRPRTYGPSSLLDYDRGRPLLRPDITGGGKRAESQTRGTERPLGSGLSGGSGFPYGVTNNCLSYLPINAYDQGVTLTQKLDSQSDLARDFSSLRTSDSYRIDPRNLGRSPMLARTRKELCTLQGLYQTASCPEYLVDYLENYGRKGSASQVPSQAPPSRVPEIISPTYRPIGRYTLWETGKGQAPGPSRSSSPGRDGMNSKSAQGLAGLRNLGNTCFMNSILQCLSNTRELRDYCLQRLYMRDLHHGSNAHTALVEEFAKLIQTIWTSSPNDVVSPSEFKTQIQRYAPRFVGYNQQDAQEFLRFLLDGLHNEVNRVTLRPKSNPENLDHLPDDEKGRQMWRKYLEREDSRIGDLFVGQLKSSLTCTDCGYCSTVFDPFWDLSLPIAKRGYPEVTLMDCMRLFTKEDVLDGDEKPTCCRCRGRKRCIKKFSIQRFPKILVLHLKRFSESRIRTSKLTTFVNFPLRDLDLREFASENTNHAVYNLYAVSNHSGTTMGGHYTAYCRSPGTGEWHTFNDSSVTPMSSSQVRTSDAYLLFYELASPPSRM

A short description of assay [18]: qHTS Validation Assay to Find Inhibitors of Chronic Active B-Cell Receptor Signaling (AID 485345; active = well fitted curve in the direction sought with a large enough effect in the main read-out, with a control signal flat, not every such curve was filed as active). The method in brief: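 Read-out: ratio of filter-corrected green (IkappaBalpha fusion) to red (native) luciferase signal in doxycycline-induced TMD8 cells after 4 h at 37C. Titration spanned 46 uM–3 nM; Data were normalised to basal cells and 10 uM MG-132 wells.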

Assay [19] has as its target Flap endonuclease 1 (Homo sapiens) (UniProt P39748). Put plainly: qHTS Validation Assay for the Inhibitors of Human Flap endonuclease 1 (FEN1) (AID 488816). Also: potency is read from the fitted curve at half-maximal effect. In a few lines:
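Readings taken at 0 and 15 min after starting the reaction with 50 nM (final) substrate supplied the signal. Compounds had first sat with 10 nM FEN1 reagent for 15 min at room temperature. Values come from Hill-equation concentration-response fits.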

Assay [20] is described as follows: High Content Imaging Cell-Based qHTS for Inhibitors of the mTORC1 Signaling Pathway in MEF Cells (AID 2667). Also: potency is read from the fitted curve at half-maximal effect. In a few lines: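 Immunofluorescence for rpS6 phosphorylation in MEFs of Tsc2-/-, p53-/- background rescued with WT Tsc2. Compound exposure lasted 24 hrs. Inhibition was scored against rapamycin-treated control wells.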

Where “and” joins values, the source holds several entries; their conditions need not be identical. Identical values can stand only once. Records with an inconclusive call do not appear. Calls of active or inactive are those of the source. Unless noted, calls follow the shape of the dose curve; as a rule, active = well fitted curve in the direction sought with a large enough effect; inconclusive = small, poorly fitted or top-dose-only effect, or another doubt; inactive = no such curve, though single readings can be large; an effect the other way counts as inactive or inconclusive.

Chain of M-phase phosphoprotein 8 (Homo sapiens) (Q99549 whole entry, looked up): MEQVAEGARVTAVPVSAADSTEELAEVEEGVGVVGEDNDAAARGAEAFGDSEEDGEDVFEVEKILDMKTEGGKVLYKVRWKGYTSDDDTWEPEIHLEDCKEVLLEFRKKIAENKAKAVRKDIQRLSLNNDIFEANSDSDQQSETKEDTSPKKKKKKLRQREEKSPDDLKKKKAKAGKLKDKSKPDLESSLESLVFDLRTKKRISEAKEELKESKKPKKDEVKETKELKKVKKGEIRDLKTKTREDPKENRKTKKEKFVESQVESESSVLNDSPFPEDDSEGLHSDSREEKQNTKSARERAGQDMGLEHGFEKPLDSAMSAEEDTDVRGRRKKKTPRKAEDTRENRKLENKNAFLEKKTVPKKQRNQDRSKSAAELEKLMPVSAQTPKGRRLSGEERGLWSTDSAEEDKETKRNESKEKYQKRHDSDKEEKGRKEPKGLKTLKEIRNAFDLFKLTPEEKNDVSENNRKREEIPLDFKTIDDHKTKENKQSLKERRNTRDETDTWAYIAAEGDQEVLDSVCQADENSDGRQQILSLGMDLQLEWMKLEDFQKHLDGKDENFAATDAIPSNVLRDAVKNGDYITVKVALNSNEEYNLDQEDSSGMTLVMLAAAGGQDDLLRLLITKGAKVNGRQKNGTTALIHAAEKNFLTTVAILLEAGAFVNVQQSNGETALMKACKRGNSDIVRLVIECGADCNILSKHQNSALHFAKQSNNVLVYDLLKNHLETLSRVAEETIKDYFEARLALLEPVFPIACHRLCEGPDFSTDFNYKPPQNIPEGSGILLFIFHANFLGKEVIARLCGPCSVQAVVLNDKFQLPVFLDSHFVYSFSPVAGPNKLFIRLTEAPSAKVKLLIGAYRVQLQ
Chain of RecQ-like DNA helicase BLM (Homo sapiens) (P54132 whole entry, looked up): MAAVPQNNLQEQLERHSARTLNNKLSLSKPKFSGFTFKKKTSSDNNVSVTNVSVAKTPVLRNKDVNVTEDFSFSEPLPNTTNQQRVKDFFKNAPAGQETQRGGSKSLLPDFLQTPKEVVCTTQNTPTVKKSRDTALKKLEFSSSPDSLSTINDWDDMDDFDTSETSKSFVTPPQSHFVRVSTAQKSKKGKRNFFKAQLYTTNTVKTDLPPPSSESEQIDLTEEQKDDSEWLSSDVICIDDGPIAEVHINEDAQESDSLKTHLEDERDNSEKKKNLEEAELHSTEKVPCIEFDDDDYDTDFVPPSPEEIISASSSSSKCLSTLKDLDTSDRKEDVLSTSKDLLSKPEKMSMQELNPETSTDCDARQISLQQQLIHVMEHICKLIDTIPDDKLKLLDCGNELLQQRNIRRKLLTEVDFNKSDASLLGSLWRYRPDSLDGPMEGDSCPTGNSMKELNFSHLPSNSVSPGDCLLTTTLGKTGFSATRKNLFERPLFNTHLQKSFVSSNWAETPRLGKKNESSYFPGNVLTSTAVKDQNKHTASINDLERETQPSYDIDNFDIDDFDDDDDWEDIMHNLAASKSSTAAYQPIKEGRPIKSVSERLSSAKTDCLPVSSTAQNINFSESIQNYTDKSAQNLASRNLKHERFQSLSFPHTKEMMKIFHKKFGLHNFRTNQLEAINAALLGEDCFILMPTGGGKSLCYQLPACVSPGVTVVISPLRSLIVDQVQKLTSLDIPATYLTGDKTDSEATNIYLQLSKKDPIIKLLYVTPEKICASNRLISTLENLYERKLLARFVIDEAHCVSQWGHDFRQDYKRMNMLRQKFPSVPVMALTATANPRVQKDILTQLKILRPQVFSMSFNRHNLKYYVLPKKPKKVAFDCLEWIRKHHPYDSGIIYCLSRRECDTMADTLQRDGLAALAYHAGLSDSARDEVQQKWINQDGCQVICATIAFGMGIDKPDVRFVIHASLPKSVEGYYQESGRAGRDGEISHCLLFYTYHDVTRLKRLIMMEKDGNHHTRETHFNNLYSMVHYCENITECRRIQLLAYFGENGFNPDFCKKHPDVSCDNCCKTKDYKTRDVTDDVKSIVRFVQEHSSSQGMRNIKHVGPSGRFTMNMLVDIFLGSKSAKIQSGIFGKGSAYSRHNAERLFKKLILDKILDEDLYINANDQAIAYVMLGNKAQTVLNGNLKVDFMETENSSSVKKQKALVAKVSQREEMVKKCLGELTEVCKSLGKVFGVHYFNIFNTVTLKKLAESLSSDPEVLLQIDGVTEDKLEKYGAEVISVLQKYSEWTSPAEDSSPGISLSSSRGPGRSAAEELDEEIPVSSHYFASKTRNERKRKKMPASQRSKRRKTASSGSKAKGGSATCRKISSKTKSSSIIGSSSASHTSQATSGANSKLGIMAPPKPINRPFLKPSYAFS
Chain of Thioredoxin reductase 1, cytoplasmic (Rattus norvegicus) (O89049 whole entry, looked up): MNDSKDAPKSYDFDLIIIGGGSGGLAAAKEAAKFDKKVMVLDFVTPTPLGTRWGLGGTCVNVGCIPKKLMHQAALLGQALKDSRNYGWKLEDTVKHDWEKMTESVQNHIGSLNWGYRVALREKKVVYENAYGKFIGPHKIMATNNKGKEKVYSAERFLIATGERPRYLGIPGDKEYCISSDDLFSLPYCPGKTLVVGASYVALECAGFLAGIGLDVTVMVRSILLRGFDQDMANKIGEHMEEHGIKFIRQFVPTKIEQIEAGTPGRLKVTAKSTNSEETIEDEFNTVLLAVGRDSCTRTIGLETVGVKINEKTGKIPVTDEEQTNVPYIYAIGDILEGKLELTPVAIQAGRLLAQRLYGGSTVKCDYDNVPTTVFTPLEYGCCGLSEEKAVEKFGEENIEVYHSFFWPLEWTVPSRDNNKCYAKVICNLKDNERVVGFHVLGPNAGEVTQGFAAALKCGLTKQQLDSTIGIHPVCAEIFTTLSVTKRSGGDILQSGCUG
Chain of ATP-dependent 6-phosphofructokinase (Trypanosoma brucei brucei) (O15648 whole entry, looked up): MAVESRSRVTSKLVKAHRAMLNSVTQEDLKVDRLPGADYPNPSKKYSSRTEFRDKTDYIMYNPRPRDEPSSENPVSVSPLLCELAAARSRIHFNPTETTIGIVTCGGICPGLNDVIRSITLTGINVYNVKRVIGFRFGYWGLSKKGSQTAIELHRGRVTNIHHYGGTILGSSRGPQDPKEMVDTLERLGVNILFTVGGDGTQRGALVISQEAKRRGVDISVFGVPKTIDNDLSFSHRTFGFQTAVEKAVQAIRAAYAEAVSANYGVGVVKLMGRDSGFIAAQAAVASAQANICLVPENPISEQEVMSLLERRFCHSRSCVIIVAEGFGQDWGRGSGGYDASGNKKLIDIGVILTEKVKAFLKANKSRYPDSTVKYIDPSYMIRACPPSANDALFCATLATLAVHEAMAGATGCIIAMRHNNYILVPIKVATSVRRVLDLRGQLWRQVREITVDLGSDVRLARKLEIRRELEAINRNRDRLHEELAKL
Chain of Beta-2 adrenergic receptor (Homo sapiens) (P07550 whole entry, looked up): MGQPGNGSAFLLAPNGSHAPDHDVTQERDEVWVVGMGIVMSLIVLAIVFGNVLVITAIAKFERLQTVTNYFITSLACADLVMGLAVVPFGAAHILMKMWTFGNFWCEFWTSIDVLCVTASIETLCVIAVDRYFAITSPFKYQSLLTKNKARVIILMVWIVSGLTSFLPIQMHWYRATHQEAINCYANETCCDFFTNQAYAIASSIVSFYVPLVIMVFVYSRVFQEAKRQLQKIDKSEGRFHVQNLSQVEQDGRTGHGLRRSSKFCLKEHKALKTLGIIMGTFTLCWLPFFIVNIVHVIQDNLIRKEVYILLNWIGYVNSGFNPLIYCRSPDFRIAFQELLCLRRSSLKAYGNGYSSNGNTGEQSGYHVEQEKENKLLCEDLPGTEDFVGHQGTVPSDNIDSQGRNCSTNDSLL

Take `COc1cc2nc(N3CCN(C(=O)C4COc5ccccc5O4)CC3)nc(N)c2cc1OC` (stereo not drawn): the Potency result in assay [1], in assay [2], in assay [3], in [5], in [7] and in assay [10] was “inactive” in each case. Also, the Potency result in assay [14] and in assay [15] was “inactive” each time. The compound was called inactive in assay [4], in assay [8], in [9] and in [13]. Further, the Potency in [6] is 11.7 µM (active); in [11], 3.29 µM (active); in assay [12], 4.15 µM (active).

Consider `CN(C)CCOC(c1ccccc1)c1ccccc1`, for which the Potency result in [1], in assay [2], in assay [3], in [5], in assay [16] and in assay [17] was “inactive” throughout. Further, the Potency entry in assay [18], in [11], in assay [12], in [14] and in assay [19] was “inactive” throughout. Further, the call in assay [4], in assay [8], in assay [9] and in assay [13] was inactive.

With `CC[N+](CC)(CC)CCOc1cccc(OCC[N+](CC)(CC)CC)c1OCC[N+](CC)(CC)CC`, the Potency result in assay [1], in assay [2], in assay [3], in [5], in assay [6] and in [16] was “inactive” each time. In addition, the Potency entry in assay [7], in assay [18], in assay [12] and in assay [19] was “inactive” in each case. Also, the compound was called inactive in assay [4], in assay [8], in assay [9] and in [13].

With `CN1CCC(=C2c3ccccc3C=Cc3ccccc32)CC1`, the Potency result in assay [1], in assay [2], in assay [3], in [5], in assay [20] and in assay [16] was “inactive” each time. The Potency entry in [17], in assay [7], in assay [18], in assay [10], in assay [14] and in assay [15] was “inactive” in each case. The compound was classed as inactive in [4], in [8], in assay [9] and in [13].

On to `O=C1N(c2ccccc2)c2ccccc2C1(Cc1ccncc1)Cc1ccncc1`, for which the Potency result in assay [1], in assay [2], in assay [3], in assay [5], in [20] and in assay [6] was “inactive” in each case. The Potency result in [16], in assay [7], in assay [14], in assay [19] and in [15] was “inactive” throughout. Also, the outcome in assay [4], in assay [8], in assay [9] and in [13] was inactive.

For `Fc1ccc([C@@H]2CCNC[C@H]2COc2ccc3c(c2)OCO3)cc1`, the Potency result in assay [1], in assay [2], in [3], in assay [16], in assay [17] and in assay [7] was “inactive” each time. The Potency entry in assay [14] and in assay [19] was “inactive” throughout. The Potency in [5] was 2.93 µM (active); in assay [15] it was 35.5 µM (active). The compound was classed as inactive in assay [8], in [9] and in assay [13].

Consider `CNCCCC12CCC(c3ccccc31)c1ccccc12`, for which the Potency entry in assay [1], in assay [2], in [3], in assay [5], in assay [16] and in assay [7] was “inactive” each time. Besides, the Potency entry in assay [10], in assay [12], in assay [19] and in assay [15] was “inactive” throughout. In [20], the Potency is 0.521 µM (active). For the same compound, the compound was classed as inactive in [8], in assay [9] and in [13].

Turning to `O=C1c2c(O)ccc(O)c2C(=O)c2c(NCCNCCO)ccc(NCCNCCO)c21`, the Potency in assay [1] was 17.8 µM (active); in [2] it was 3.16 µM (active); in assay [3], 20 µM (active); in [7], 1.5 µM (active); in assay [11] it was 1.31 µM (active); in [12], 2.08 µM (active). Besides, the Potency in [19] is 2.99 µM (active); in assay [15], 2.82 µM (active) and 6.7 µM (active). Also, the compound was classed as inactive in assay [4], in assay [8], in assay [9] and in [13]. Besides, the Potency entry in assay [5], in assay [16] and in [14] was “inactive” throughout.

In the case of `Cn1c(=O)c2c(ncn2C)n(C)c1=O`, the Potency result in assay [1], in [2], in assay [3], in [5], in assay [6] and in assay [16] was “inactive” throughout. Besides, the Potency entry in assay [7], in assay [18], in assay [11], in assay [12], in [14] and in assay [15] was “inactive” each time. In addition, the result in assay [4], in [8], in assay [9] and in [13] was inactive.
